Experimental data taken from PubChem BioAssay (NCATS).
Records with an inconclusive call do not appear. Entries that show only a call come without a potency. Values without a mark were called inactive. Calls of active or inactive are those of the source. Calls come from the whole dose curve; as a rule, active = well fitted inhibition curve with a large enough effect; inconclusive = small, poorly fitted or top-dose-only effect; inactive = flat fitted curve, though single readings scatter.

How the values were obtained:
PAD = test: qHTS profiling for inhibitors of Plasmodium falciparum proliferation (AID 504749); conditions: P. falciparum in erythrocytes, SYBR Green DNA, 72 h; series mostly up to 28.7 µM
Summary of the method: (§1)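 Fluorescence of SYBR Green-bound parasite DNA, read at 485/535 nm, served as the growth measure. Infected erythrocytes were cultured with compound 72 h; artemisinin (0.29 uM) and DMSO wells defined the normalization range.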

PC15 = test: as above; conditions: P. falciparum in erythrocytes, SYBR Green DNA, 72 h; series mostly up to 28.7 µM
Summary of the method: as §1

PC26 = test: as above; conditions: P. falciparum in erythrocytes, SYBR Green DNA, 72 h; series mostly up to 28.7 µM
Summary of the method: as §1

PC49 = test: as above; conditions: P. falciparum in erythrocytes, SYBR Green DNA, 72 h; series mostly up to 28.7 µM
Summary of the method: as §1

SC27B = test: as above; conditions: P. falciparum in erythrocytes, SYBR Green DNA, 72 h; series mostly up to 28.7 µM
Summary of the method: as §1

TAB109 = test: as above; conditions: P. falciparum in erythrocytes, SYBR Green DNA, 72 h; series mostly up to 28.7 µM
Summary of the method: as §1

TAB113 = test: as above; conditions: P. falciparum in erythrocytes, SYBR Green DNA, 72 h; series mostly up to 28.7 µM
Summary of the method: as §1

TAB165 = test: as above; conditions: P. falciparum in erythrocytes, SYBR Green DNA, 72 h; series mostly up to 28.7 µM
Summary of the method: as §1

KB-3-1 = test: Cytotoxic Profiling of Annotated Libraries Using Quantitative High-Throughput Screening (AID 1296008); conditions: Five cell lines viability, CellTiter-Glo ATP luminescence, 48-72 h; max response: active compounds read low
Summary of the method: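 Compounds were pin-transferred onto cells and incubated 48 or 72 hr at 37 degree Celsius, 95% humidity. CellTiter-Glo was added, plates sat 10 min at room temperature, then ATP-coupled luminescence was imaged as the viability read-out.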

W2 = test: qHTS profiling for inhibitors of Plasmodium falciparum proliferation (AID 504749); conditions: P. falciparum in erythrocytes, SYBR Green DNA, 72 h; series mostly up to 28.7 µM
Summary of the method: as §1
Note: nearly all actives have a fitted effect of over 60% in size.
Potency is the fitted concentration of half-maximal effect.

SMILES	Potency (PAD)	Potency (PC15)	Potency (PC26)	Potency (PC49)	Potency (SC27B)	Potency (TAB109)	Potency (TAB113)	Potency (TAB165)	max response (KB-3-1) [%]	Potency (W2)	Potency (KB-3-1)
CCCCC	inactive	inactive	inactive	inactive	inactive	inactive	inactive	inactive	7.19	–	–
CCOC(=S)SSC(=S)OCC	inactive	inactive	inactive	inactive	inactive	inactive	inactive	inactive	4.67	inactive	–
CCCCCCCCCCCCCCCCCCCCCC(=O)Nc1ccn([C@@H]2O[C@H](CO)[C@@H](O)[C@@H]2O)c(=O)n1	inactive	inactive	inactive	inactive	inactive	inactive	inactive	inactive	3.81	–	–
CCc1ccc(S(=O)(=O)O)cc1	inactive	inactive	inactive	inactive	inactive	inactive	inactive	inactive	6.98	inactive	–
O=[n+]1ccn([O-])c2ccccc21	inactive	inactive	inactive	inactive	inactive	inactive	inactive	inactive	-0.645	–	–
CN(Cc1ccccc1)Cc1ccccc1	inactive	inactive	inactive	inactive	inactive	inactive	inactive	inactive	19.7	–	–
CC(C)[C@@H](N)C(=O)O	inactive	inactive	inactive	inactive	inactive	inactive	inactive	inactive	-13.9	–	–
CCCCCCCCCCCCCCCCCC[N+](C)(C)CCC[Si](OC)(OC)OC	inactive	inactive	inactive	inactive	inactive	inactive	inactive	inactive	8.62	–	–
O=C1c2ccccc2C(=O)C1c1ccc(F)cc1	inactive	inactive	inactive	inactive	inactive	inactive	inactive	inactive	-8.05	–	–
O=C(O)c1cc(N=Nc2ccc(O)c(C(=O)O)c2)ccc1O	inactive	inactive	inactive	inactive	inactive	inactive	inactive	inactive	-1.02	–	–
O=[N+]([O-])c1c(Cl)cccc1-c1c[nH]cc1Cl	inactive	inactive	inactive	inactive	inactive	inactive	inactive	inactive	2.84	–	–
COC(=O)[C@@H](N)CS	inactive	inactive	inactive	inactive	inactive	inactive	inactive	inactive	-3.99	–	–
c1ccc2ccccc2c1	inactive	inactive	inactive	inactive	inactive	inactive	inactive	inactive	-0.155	inactive	–
O=P(O)(O)OC[C@H]1O[C@](O)(COP(=O)(O)O)[C@@H](O)[C@@H]1O	inactive	inactive	inactive	inactive	inactive	inactive	inactive	inactive	1.63	inactive	–
COC(=O)CC[C@H](N)C(=O)O	inactive	inactive	inactive	inactive	inactive	inactive	inactive	inactive	0.526	inactive	–
CN(C)C=Nc1c(I)cc(I)c(CCC(=O)O)c1I	inactive	inactive	inactive	inactive	inactive	inactive	inactive	inactive	0.601	inactive	–
CN=C1C=CC(=C(c2ccc(N(C)C)cc2)c2ccc(N(C)C)cc2)C=C1	1000 nM (active)	1000 nM (active)	1690 nM (active)	1410 nM (active)	1000 nM (active)	891 nM (active)	891 nM (active)	891 nM (active)	–	151 nM (active)	7310 nM (active)
NC(=O)[C@@H]1CCCN1C(=O)[C@H](Cc1cnc[nH]1)NC(=O)[C@@H]1CCC(=O)N1	inactive	inactive	inactive	inactive	inactive	inactive	inactive	inactive	0.162	inactive	–
CC(C)CCCC(C)NC(C)C (stereo not given)	inactive	inactive	inactive	inactive	inactive	inactive	inactive	inactive	0.846	inactive	–
CCCCCCCCCCCCCCCCCC(=O)OCC(C)O (stereo not given)	inactive	inactive	inactive	inactive	inactive	inactive	inactive	inactive	-14.3	inactive	–
